This is part of a sample that, as a whole, favours compounds with a hit. Of some 79,000 tested, about 15% had one in any assay. Active and inactive are the calls of the source. No stated cut-off is given here; in the data, active means growth inhibition above about 70%; inactive means the rest.
Experiments:
[1] = NCI Yeast Anticancer Drug Screen. Data for the rad52 strain (AID 147);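 further: 0% = growth of vehicle-treated control cultures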; settings: S. cerevisiae rad52 mutant growth inhibition, hits give high values
Summary of the method: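 Inhibition of yeast growth, referenced to vehicle controls, was the measured output for a strain with defective DNA damage repair.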

[2] = NCI Yeast Anticancer Drug Screen. Data for the wt1 strain (AID 149);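 further: 0% = growth of vehicle-treated wt1 cultures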; settings: S. cerevisiae wt1 strain (SPY 50644) growth inhibition, hits give high values
Summary of the method: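 Using yeast strain wt1, compound-induced growth inhibition was determined against vehicle-treated cultures.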

[3] = NCI Yeast Anticancer Drug Screen. Data for the rad50EPP+ strain (AID 151);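 further: 0% = growth of vehicle-treated control cultures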; settings: S. cerevisiae rad50 mutant strain, hits give high values
Summary of the method: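 Genetically defined yeast (rad50EPP+, DNA damage repair alteration) is grown with compound, and inhibition of growth is expressed relative to vehicle-treated controls.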

[4] = NCI Yeast Anticancer Drug Screen. Data for the mgt1 strain (AID 153); settings: S. cerevisiae mgt1 mutant growth inhibition, hits give high values
Summary of the method: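 In the mgt1 strain, test compounds were added and growth inhibition was determined relative to vehicle-treated controls.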

[5] = NCI Yeast Anticancer Drug Screen. Data for the rad50 strain (AID 155);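 further: 0% = growth of vehicle-only cultures of the same strain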; settings: S. cerevisiae rad50 strain growth inhibition, hits give high values
Summary of the method: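 Relative growth inhibition (compound vs vehicle) was measured in yeast with a defined repair-gene alteration.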

[6] = NCI Yeast Anticancer Drug Screen. Data for the mec2-1 strain (AID 157); settings: S. cerevisiae mec2-1 strain, hits give high values
Summary of the method: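 Each compound was tested on mec2-1 yeast, a strain altered in DNA damage repair or cell cycle control. Growth inhibition is reported relative to vehicle.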

[7] = NCI Yeast Anticancer Drug Screen. Data for the rad14 strain (AID 159);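 further: 0% = growth of vehicle-treated control cultures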; settings: S. cerevisiae rad14 strain growth inhibition, hits give high values
Summary of the method: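 Screen for anticancer potential: a yeast strain altered in DNA damage repair is grown with compound, and reduced growth is quantified against vehicle controls.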

[8] = NCI Yeast Anticancer Drug Screen. Data for the sgs1 mgt1 strain (AID 161);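 further: 0% = growth of cultures given vehicle only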; settings: S. cerevisiae sgs1 mgt1 strain, hits give high values
Summary of the method: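 Read-out: growth inhibition vs vehicle controls. Cells: mutant yeast strain deficient in DNA damage repair.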

[9] = NCI Yeast Anticancer Drug Screen. Data for the cln2 rad14 strain (AID 165);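 further: 0% = growth equal to vehicle treated cultures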; settings: S. cerevisiae cln2 rad14 strain, hits give high values
Summary of the method: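 Test compounds were added to cln2 rad14 yeast cultures; inhibition of growth was then determined by comparison with vehicle treatment.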

[10] = NCI Yeast Anticancer Drug Screen. Data for the bub3 strain (AID 167); settings: S. cerevisiae bub3 mutant strain, hits give high values
Summary of the method: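 Screening used yeast with an engineered genetic alteration affecting cell cycle control. Compound-exposed cultures were compared with vehicle cultures, and reduced growth was taken as inhibition.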

[11] = NCI Yeast Anticancer Drug Screen. Data for the wt2 strain (AID 169);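 further: 0% = growth of vehicle-treated yeast cultures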; settings: S. cerevisiae wt2 strain growth inhibition, hits give high values
Summary of the method: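 The panel's yeast strains carry defined changes in DNA repair or cell cycle genes. Each strain is grown with compound, and growth loss is scored relative to vehicle.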

[12] = at 5.0 µM (retest, dose inferred, filed as 0.5)
[13] = at 50.0 µM (retest, dose inferred, filed as 5.0)

Measured: growth inhibition

c1ccc2nc3c(nc2c1)sc1ccccc13
inactive: [1]; at 1.2 µM 13% | [2]; at 1.2 µM 1% | [2]; at 3.7 µM 4% | [2]; at 11.0 µM 17% | [2]; at 33.0 µM 27% | [2]; at 100.0 µM 23% | [3]; at 1.2 µM 41% | [4]; at 1.2 µM 2% | [4]; at 3.7 µM 2% | [4]; at 11.0 µM 10% | [4]; at 33.0 µM 20% | [4]; at 100.0 µM 18% | [5]; at 1.2 µM 13% | [5]; [12] 54% | [6]; at 1.2 µM 4% | [6]; at 3.7 µM 5% | [6]; [12] -32% | [6]; at 11.0 µM 41% | [6]; at 33.0 µM 42% | [6]; [13] 8% | [6]; at 50.0 µM 31.9% | [6]; at 100.0 µM 36% | [7]; at 1.2 µM 4% | [7]; at 3.7 µM 21% | [7]; at 11.0 µM 35% | [7]; at 33.0 µM 39% | [7]; at 100.0 µM 35% | [8]; [12] -52% | [8]; [13] -5% | [8]; at 50.0 µM 11.2% | [9]; [12] -29% | [9]; [13] 15% | [9]; at 50.0 µM 36% | [10]; at 1.2 µM 0% | [10]; at 3.7 µM 11% | [10]; [12] -40% | [10]; at 11.0 µM 41% | [10]; at 33.0 µM 47% | [10]; [13] 12% | [10]; at 50.0 µM 32.8% | [10]; at 100.0 µM 41% | [11]; at 1.2 µM -2% | [11]; at 3.7 µM 1% | [11]; at 11.0 µM 6% | [11]; at 33.0 µM 13% | [11]; at 100.0 µM 9%
active: [1]; at 3.7 µM 74% | [1]; at 11.0 µM 95% | [1]; at 33.0 µM 94% | [1]; at 100.0 µM 86% | [3]; at 3.7 µM 92% | [3]; at 11.0 µM 95% | [3]; at 33.0 µM 94% | [3]; at 100.0 µM 84% | [5]; at 3.7 µM 75% | [5]; at 11.0 µM 92% | [5]; at 33.0 µM 91% | [5]; [13] 78% | [5]; at 50.0 µM 92.8% | [5]; at 100.0 µM 82%
